PubChem BioAssay AID912 (National Center for Advancing Translational Sciences (NCATS), 2007)
Values joined by “and” are separate entries in the source; they are usually repeats but may differ in a detail not shown here. Equal entries are not always repeated. Hit rate of the full screen: of about 70,000 compounds, about 470 (0.67%) were called active. Inconclusive results (about 18%) are left out. The sample holds actives, similar compounds and a random draw of the others, so the mix is not that of the screen. Values without a mark were called inactive. The call rests on the fitted dose curve.

Experiment: qHTS Assay for Anthrax Lethal Toxin Internalization; further: nearly all actives have a fitted effect of over 50% in size
Conditions: Cells, FRET ratio (460/530); series mostly up to 40 µM; activity change, negative = inhibition: at the top concentration
On the % scale 0 is the no-effect control and ±100 the full control effect; potency means the concentration at half of the fitted maximal effect.

| SMILES | activity change, negative = inhibition | Potency |
| --- | --- | --- |
| CC(=O)N1CCC2(CCCN(Cc3ccc(C#N)cc3)C2)CC1 | 5.89% |  |
| Cn1c2c(c(=O)n(C)c1=O)C1c3ccccc3OCC1C(C)(C)O2 (centres undefined) | 5.14% |  |
| Cc1cccc(NC(=O)COc2ccccc2C)n1 | -12% |  |
| c1ccc2nc(C3=NCCN3)cnc2c1 | -10.6% |  |
| COC(=O)[C@@]1(Cc2ccc(F)cc2)[C@H]2c3cc(C(=O)N4CCCC4)n(C[C@H](O)CO)c3C[C@H]2CN1C(=O)c1ccccc1 | -7.88% |  |
| CC(=O)Oc1ccccc1C(=O)Nc1ncc([N+](=O)[O-])s1 |  | 1.26 µM (active) |
| Cc1ccccc1N1CCN(S(=O)(=O)C[C@@]23CC[C@H](C[C@H]2NC(=O)[C@@H](N)CCS(C)(=O)=O)C3(C)C)CC1 | -5.27% |  |
| COc1cccc(-c2cc(NCCc3c[nH]c4ccc(OC)cc34)ncn2)c1 |  | 10 µM (active) |
| N#Cc1nc(Cc2ccccc2)oc1NCCc1ccccc1 | -5.56% |  |
| c1ccc2c(c1)[I+]c1ccccc1-2 |  | 15.8 µM (active) |
| O=C(O)COc1c(Cl)cc(Cl)c2cccnc12 | 10.5% [at 8 µM] |  |
| COc1ccccc1C(=O)C(O)c1ccccc1OC (centres undefined) | 0.661% |  |
| COc1ncc2nc(-c3ccc(Cl)cc3)c(=O)n(C)c2n1 | -9.73% |  |
| CC1CN(Cc2nc3c(c(=O)n(C)c(=O)n3C)n2Cc2cccc(Cl)c2)CC(C)O1 (centres undefined) | 13.8% |  |
| COc1ccc(N)c(OC)c1 | 2.98% |  |
| O=C(COc1ccccc1Cl)Nn1cnnc1 | 10.7% |  |
| COC(=O)[C@@]1(Cc2ccc(F)cc2)[C@@H]2[C@@H](CC(=O)[C@H]2CC(=O)C(=O)N2CCCC2)CN1C(=O)c1ccccc1 | 7.79% |  |
| CCC[C@@H]1C[C@@]1(CCC)C(NS(=O)(=O)c1cccc2cccnc12)c1ccc(Cl)cc1 (some centres undefined) | -5.82% |  |
| c1ccc(CN2CC[C@@]3(CCCNC3)C2)cc1 |  | 10 µM (active) |
| CCC(Sc1nncn1C)C(=O)Nc1nnc(-c2ccc(Cl)cc2)s1 (centres undefined) | -9.91% |  |
| CO[C@@H]1COC(=O)C/C=C\[C@H](C)[C@@H](NS(=O)(=O)c2ccc(C)cc2)COC(=O)C/C=C\[C@@H]1C | -10% [at 8 µM] and -6.83% [at 8 µM] |  |
| CO[C@H]1COC(=O)C/C=C\[C@H](C)COC(=O)[C@@H](OCc2ccccc2)/C=C\[C@@H]1C | -13% [at 1.6 µM] |  |

| SMILES | activity change, negative = inhibition | Potency |
| --- | --- | --- |
| CC(=O)OCC1OC(C#CCCCc2ccccc2)C=CC1OC(C)=O (centres undefined) | -3.55% [at 8 µM] |  |
| C[N+](C)(C)CCCCCNCC12CC3CC(CC(C3)C1)C2 | -4.05% |  |
| COc1cc([C@H]2c3cc4c(cc3[C@@H](O[C@@H]3O[C@H]5CO[C@@H](C)O[C@]5(O)C[C@H]3O)[C@@H]3COC(=O)[C@H]23)OCO4)cc(OC)c1O | -4.25% |  |
| C/C=C/C=C/C(=O)O | 1.42% |  |
| N#Cc1nc(COc2ccc(-c3ccccc3)cc2)oc1NCc1cccnc1 | -9.62% |  |
| O=c1[nH]c(=O)n([C@H]2C[C@H](O)[C@H](CO)O2)cc1Br | -9.51% |  |
| COc1ccccc1CNc1ccnc(-c2c(C)noc2C)n1 | -3.36% |  |
| CC(=O)/C(C)=N\O | inactive |  |
| COC(=O)CCCCCN1C(=O)NC(c2ccc(-c3ccccc3)cc2)C(C(=O)OCc2ccccc2)=C1C (centres undefined) | -8.5% |  |
| N#Cc1nc(-c2ccc(OCc3ccccc3)cc2)oc1NCCCN1CCOCC1 |  | 12.6 µM (active) |
| Cc1ccnc(N2CCC(C(=O)NC3CCCCCC3)CC2)n1 | -1.2% |  |
| CSc1ccc(-c2c(C#N)c(N)nc3c2c(C)nn3-c2ccccc2)cc1 |  | 1.26 µM (active) |
| Cc1cc(C)c2nc3c(c([C@H](O)[C@@H]4CCCCN4)c2c1)CC/C3=C/c1ccc(Cl)cc1 | -12.7% [at 8 µM] |  |
| CCCCCCOC(=O)NCC(O)c1ccccc1 (centres undefined) | -2.14% |  |
| CC(C)(C)NCC[C@@H](O)c1cc(C(F)(F)F)nc2c(C(F)(F)F)cccc12 | -2.37% [at 8 µM] |  |
| Cc1nc2ccccc2c(=O)n1CCCn1ccnc1 | 6.43% |  |
| COC(=O)[C@@]1(Cc2ccccc2)[C@H]2c3cc(C(=O)N(C)C)n(CCSCCO)c3C[C@H]2CN1C(=O)c1ccccc1 | -2.03% |  |
| N[C@@H](C(=O)O)c1ccc(P(=O)(O)O)cc1 | -11.7% |  |
| COc1ccccc1N1CCN(C[C@@H]2CN3C(=O)N(C)c4ccccc4C3=N2)CC1 | -8.24% |  |
| CO[C@H]1COC(=O)[C@H](Cc2ccccc2)NC(=O)C/C=C\[C@@H](C)[C@H](OC)COC(=O)C/C=C\[C@@H]1C | 30% [at 8 µM] |  |
| Cc1c2c(nc3ccccc13)-c1cccc(=O)n1C2 | 13.1% |  |
| CC(Cc1ccccc1)C(=O)N(C)Cc1ccccc1 (centres undefined) | -2.04% |  |
